According to PubChem BioAssay AID1979 (Broad Institute, 2009):
About 1,700 (0.57%) of roughly 300,000 compounds were called active. Roughly 2% stayed inconclusive and do not appear here. This excerpt belongs to a sample that is enriched for actives. A number with no mark means an inactive call.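 Rule for the calls: active = growth inhibition above about 58% in most replicates (limit read from the data, passing the limit was not always enough); inconclusive = exactly half the replicates above a set limit; inactive = most replicates below a set limit.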

Experiment: Candida growth reduction under fluconazole – CaCi-2 strain, Alamar Blue fluorescence, primary screen (AID 1979);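 note: all wells also contain fluconazole at 8 µg/ml as a sub-toxic cotreatment; 0% = median of DMSO wells and 100% = median of geldanamycin control wells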
Settings: C. albicans CaCi-2 (fluconazole-resistant clinical isolate) + fluconazole, 48 h, active compounds read high, concentration not given here

Question: Which growth inhibition does the source give for Cc1nnc(N/N=C/c2ccccn2)[nH]c1=O here?
Answer: Its growth inhibition is 102% (active).

Question: Which growth inhibition does the source give for O=S(=O)(NCCS(=O)(=O)N1CCN(c2ccccc2)CC1)c1ccc(F)cc1 here?
Answer: The growth inhibition was 0.355%.

Question: With CC1CCC(NC(=O)CNC(=O)c2ccc3ccccc3c2)CC1 (stereo unspecified) as the compound, how does the growth inhibition read?
Answer: The growth inhibition was 4.42%.

Question: With Nc1nonc1-n1nnc(C(=O)N/N=C/c2ccccc2O)c1CN1CCCC1 as the compound, how does the growth inhibition read?
Answer: The growth inhibition was -25.8%.

Question: Which growth inhibition does the source give for Cc1ccc(NC(=O)c2sc3nc(N)c(C#N)cc3c2N)cc1 here?
Answer: Its growth inhibition is 88.6% (active).

Question: With COc1ccc(-c2nnc(SCC(=O)Nc3cccnc3Cl)n2C)cc1 as the compound, how does the growth inhibition read?
Answer: The growth inhibition was 6.53%.

Question: For COc1cccc(NC(=O)CN(C)C(=O)CSC(=S)N2CCCC2)c1, which growth inhibition is on record?
Answer: The growth inhibition was -3.71%.

Question: For CCOC(=O)c1c(-c2ccccc2)oc2ccc(OCC(N)=O)cc12, which growth inhibition is on record?
Answer: Its growth inhibition is 1.32%.

Question: For CCOC(=O)c1[nH]ncc1CN1CCCC(C(=O)c2ccc(OC)cc2C)C1 (stereo unspecified), which growth inhibition is on record?
Answer: Its growth inhibition is -8.68%.

Question: With Cc1c(C(=O)NC(C)C2CC3CCC2C3)cccc1[N+](=O)[O-] (stereo unspecified) as the compound, how does the growth inhibition read?
Answer: The growth inhibition was -2.33%.

Question: With CCN1CCN(C(c2cccnc2)c2cc(Cl)c3cccnc3c2O)CC1 (stereo unspecified) as the compound, how does the growth inhibition read?
Answer: The growth inhibition was 101% (active).

Question: Which growth inhibition does the source give for CN(C(=O)COC(=O)CNC(=O)C12CC3CC(CC(C3)C1)C2)c1ccccc1 here?
Answer: Its growth inhibition is -17.2%.

Question: With CCOc1cc(/C=N/NC(=O)c2cccc(S(=O)(=O)N3CCOCC3)c2)ccc1OCC(=O)N(C)C as the compound, how does the growth inhibition read?
Answer: Its growth inhibition is 3.22%.

Question: Which growth inhibition does the source give for CN(CC(=O)Nc1cccc(F)c1)C(=O)C1CC(=O)N(CCc2ccccc2)C1 (stereo unspecified) here?
Answer: The growth inhibition was -9.09%.

Question: Which growth inhibition does the source give for CC12CCC(C(=O)N(c3cccc(Cl)c3)C1=O)C2(C)C (stereo unspecified) here?
Answer: The growth inhibition was -3.94%.

Question: Which growth inhibition does the source give for CCOc1ccc(CCNC(=O)COC(=O)c2c(OC)cccc2OC)cc1OCC here?
Answer: Its growth inhibition is 8.5%.

Question: For CCOc1cc(N2CCOCC2)c(OCC)cc1NC(=O)COc1cccc(Cl)c1, which growth inhibition is on record?
Answer: Its growth inhibition is 18.5%.

Question: With CC1COc2ccccc2N1C(=O)c1ccc(F)cc1 (stereo unspecified) as the compound, how does the growth inhibition read?
Answer: Its growth inhibition is -3.04%.

Question: With Cc1cccc(N(Cc2ccccc2)C(=O)c2cc(S(=O)(=O)N3CCOCC3)ccc2F)c1 as the compound, how does the growth inhibition read?
Answer: The growth inhibition was -1.4%.

Question: Which growth inhibition does the source give for CN(/C(=N/S(=O)(=O)c1cccs1)c1ccccc1)c1ccc(O)cc1 here?
Answer: The growth inhibition was 117% (active).

Question: With CC(NS(=O)(=O)c1ccc(Br)cc1)C(=O)NCC1CCCO1 (stereo unspecified) as the compound, how does the growth inhibition read?
Answer: The growth inhibition was -9.65%.

Question: For Cc1ccc(SCc2c(C(=O)N/N=C/c3cccnc3)nnn2-c2nonc2N)cc1, which growth inhibition is on record?
Answer: Its growth inhibition is 19.8%.

Question: Which growth inhibition does the source give for O=C(CN(C(=O)c1csnn1)c1cccc(Cl)c1)NC1CCCC1 here?
Answer: The growth inhibition was 9.33%.

Question: With NC(=O)COc1ccc2c3c(c(=O)oc2c1)CCCCC3 as the compound, how does the growth inhibition read?
Answer: Its growth inhibition is 122% (active).

Question: Which growth inhibition does the source give for Cc1ccc(Nc2nc(CSc3nnc(-c4ccncc4)n3-c3ccccc3C)cs2)cc1 here?
Answer: Its growth inhibition is 113% (active).

Question: Which growth inhibition does the source give for COc1ccc(/C=N/NC(=O)c2cc(-c3cccc(C)c3)nc3ccccc23)cc1O here?
Answer: Its growth inhibition is 34.6%.

Question: For Oc1ccc2ccccc2c1N=Nc1nccs1, which growth inhibition is on record?
Answer: Its growth inhibition is 0.433%.

Question: Which growth inhibition does the source give for CCN(CC)CCCN=Cc1c(O)n(-c2ccc(C)cc2)c(=O)c2ccccc12 here?
Answer: Its growth inhibition is -8.89%.

Question: For CC(=O)c1sc(N)nc1C, which growth inhibition is on record?
Answer: Its growth inhibition is -4.24%.

Question: For CC(OC(=O)CCC(=O)c1ccccc1)C(=O)Nc1ccc(F)cc1 (stereo unspecified), which growth inhibition is on record?
Answer: The growth inhibition was -2.1%.

Question: For CCc1nnc(SCc2cccc(F)c2)nc1CC, which growth inhibition is on record?
Answer: Its growth inhibition is -15.9%.

Question: Which growth inhibition does the source give for COc1ccc(-c2cc(C(=O)NC(Cc3c[nH]c4ccccc34)C(=O)O)c(C)o2)cc1OC (stereo unspecified) here?
Answer: Its growth inhibition is -7.28%.

Question: With O=C(Nc1cccc(-c2nc3ccccc3[nH]2)c1)c1ccc(C(=O)Nc2cccc(-c3nc4ccccc4[nH]3)c2)cc1 as the compound, how does the growth inhibition read?
Answer: The growth inhibition was -12.9%.

Question: For C[C@@H]1O[C@@H](OC[C@H]2O[C@@H](Oc3c(-c4ccc(O)cc4)oc4cc(O)cc(O)c4c3=O)[C@H](O)[C@@H](O)[C@@H]2O)[C@H](O)[C@H](O)[C@H]1O, which growth inhibition is on record?
Answer: The growth inhibition was 1.9%.

Question: With C/[N+]([O-])=C\c1ccc([N+](=O)[O-])o1 as the compound, how does the growth inhibition read?
Answer: Its growth inhibition is 110% (active).

Question: Which growth inhibition does the source give for Cc1c(CCC(=O)O)c(=O)oc2c(C)c(OCc3ccccc3Cl)ccc12 here?
Answer: Its growth inhibition is 16.4%.

Question: For Cc1ccc(CSCC(=O)N(C)CC(=O)Nc2cccc(F)c2)cc1, which growth inhibition is on record?
Answer: The growth inhibition was -6.82%.

Question: Which growth inhibition does the source give for CCN1C(=O)[C@H]2[C@@H](c3ccc(C)cc3)N3C(=O)N(c4cccc(Br)c4)C(=O)[C@@]3(CC)[C@H]2C1=O here?
Answer: Its growth inhibition is -1.61%.

Question: For Cc1cccc(NC(=O)COC(=O)CCc2ccccc2)c1C, which growth inhibition is on record?
Answer: Its growth inhibition is 0.193%.

Question: For O=C(COC(=O)c1ncc(Cl)c(Cl)c1Cl)NC1CCS(=O)(=O)C1 (stereo unspecified), which growth inhibition is on record?
Answer: Its growth inhibition is -0.837%.

Question: For O=C(N/N=C/c1ccccn1)c1cccnc1, which growth inhibition is on record?
Answer: The growth inhibition was 6.91%.

Question: Which growth inhibition does the source give for CC(C)c1cc(CN2CCOCC2)cc(C(C)C)c1O here?
Answer: The growth inhibition was 5.31%.

Question: With COc1cc(C2NC(=O)NC(c3ccccc3)=C2C(C)=O)c(Br)cc1OCC(N)=O (stereo unspecified) as the compound, how does the growth inhibition read?
Answer: Its growth inhibition is 6.65%.

Question: With O=C(Nc1nc(-c2ccco2)c(-c2ccco2)s1)c1ccco1 as the compound, how does the growth inhibition read?
Answer: Its growth inhibition is -0.652%.

Question: Which growth inhibition does the source give for Oc1ccc(Br)cc1/C=N/Nc1ccccn1 here?
Answer: Its growth inhibition is 106% (active).

Question: With Cc1nc(-c2ccc(Cl)cc2)sc1C1(C)CC(c2ccc(Br)cc2)=NO1 (stereo unspecified) as the compound, how does the growth inhibition read?
Answer: Its growth inhibition is 1.65%.
